TGFb inhibitor – inhibitors of TGF-b signaling; Potency, µM (titrated, usually from 46.1 µM), most hits filed as inhibitors; hit rate 1.2% among 410,000; HepG2 CAGA-GFP TGF-b/SMAD3 reporter, GFP fluorescence, 18 h; TGF-beta stimulated, 500 pg/mL final; also: nearly all actives have a fitted effect of over 65% in size
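GFP signal (ex488/em500-530) from TGF-beta-stimulated HEPG2 CAGA-GFP cells, 500 pg/mL final, 18 h at 37 degrees C in DMEM plus 1% FBS, normalized to unstimulated and DMSO-stimulated controls.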
TDP1 cell CPT – growth inhibition of DT40 Tdp1-/-;hTDP1 cells with camptothecin (screen for TDP1 inhibitors); chicken DT40 Tdp1-/-;hTDP1 cells + 20 nM CPT, ATP luminescence, 48 h; hit rate 12% among 420,000; Potency, µM (highest dose often 46.2 µM), hits mostly inhibitors; also: nearly all actives have a fitted effect of over 55% in size
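Chicken DT40 Tdp1-/- cells complemented with human TDP1, 400 cells/well, exposed to compounds plus 20 nM camptothecin for at least 48 h at 37 C; viability read as ATP content by CellTiter-Glo luminescence.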
HepG2 tox – counter-screen for TGF-b inhibitors: cytotoxicity in HepG2 cells; HepG2 CAGA-GFP viability, ATP luminescence, 18 h; Potency, µM (highest dose often 46.1 µM), usual class: cytotoxic; hit rate 0.76% among 410,000; AID 588856
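CellTiter-Glo luminescence gave cytotoxicity after 18 hours at 37 degrees C. The cells were HepG2 CAGA-GFP in 1% FBS DMEM, stimulated with 500 pg/mL TGF-beta after compound addition. %Activity was normalised to no-cell wells (complete cell-killing) and DMSO (no toxicity), and curves were fitted and classified.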
HT1080NT lethal – kills 2HG-producing HT-1080-NT fibrosarcoma cells; Potency, µM (titrated, usually from 46.1 µM), actives largely listed as cytotoxic; hit rate 1.6% among 360,000; HT-1080-NT fibrosarcoma viability, CellTiter-Glo ATP luminescence, 48 h;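 also: NT is the 2HG producing partner of a matched IDH1 knockdown line; nearly all actives have a fitted effect of over 55% in size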
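Luminescent CellTiter-Glo readout after 48 hours of compound exposure at 37 degrees C defined viability of HT-1080-NT cells. Activity was normalized to DMSO wells and cell-free media wells; concentration-response curves were fitted and assigned curve classes.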
HT1080 IDH1KD tx – toxicity to HT-1080 IDH1 knockdown cells (counter line); HT-1080 IDH1 knockdown viability, ATP luminescence, 48 h; Potency, µM (series often up to 46.1 µM), usual class: cytotoxic; hit rate 2% among 360,000; AID 686971
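IDH1KD HT-1080 cells, 750/well, RPMI + 5% FBS; compound pinned after 2 h settling; 48 h, 37 °C; CellTiter-Glo luminescence; % activity normalised to DMSO and no-cell wells; curves fitted, classed by r2 and efficacy.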
DT40 TDP1 no CPT – qHTS for Inhibitors of human tyrosyl-DNA phosphodiesterase 1 (TDP1): qHTS in cells in absence of CPT; Potency, µM (series often up to 46.2 µM), actives largely listed as inhibitors; DT40 Tdp1-/- hTDP1 cells, no CPT, ATP luminescence, 48 h; hit rate 15% among 420,000; also: nearly all actives have a fitted effect of over 55% in size
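Chicken DT40 Tdp1-/- cells complemented with human TDP1, screened without camptothecin (DMSO vehicle only), 400 cells/well. Compounds pin-transferred, cells incubated at 37 °C for at least 48 hr. Growth read as ATP-dependent luminescence (CellTiter-Glo, 30 min at RT).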
Each line names hits and unclear results; the compound was inactive in the other large screens. In the library only some 17% were active in any assay of this set; here they are far more common. Calls follow the shape of the dose curve; as a rule, active = well fitted curve in the direction sought with a large enough effect; inconclusive = small, poorly fitted or top-dose-only effect, or another doubt; inactive = no such curve, though single readings can be large; an effect the other way counts as inactive or inconclusive.

O=c1[nH]c2ccccc2cc1CN(c1ccccc1)S(=O)(=O)c1ccccc1	none
CCCN(CCC)Cc1cc(=O)oc2cc(OC)ccc12	TGFb inhibitor inconclusive, TDP1 cell CPT inconclusive, DT40 TDP1 no CPT inconclusive
O=C(CN1CCCCC1)Nc1cc(S(=O)(=O)N2CCOCC2)ccc1N1CCCC1	none
Cc1ccc(C)c(-c2nnc(NC(=O)c3ccco3)o2)c1	TDP1 cell CPT inconclusive, DT40 TDP1 no CPT inconclusive
CCN(CC)C(=O)[C@H]1CC(CC(=O)NCC23CC4CC(CC(C4)C2)C3)C(=O)N2CCc3c([nH]c4ccc(OC)cc34)[C@]12C (stereo partly drawn)	TGFb inhibitor inconclusive, TDP1 cell CPT 21µM, DT40 TDP1 no CPT 13µM
Cc1cc(C)n(-c2nc3ccccc3nc2N2CCN(S(=O)(=O)c3ccc4ccccc4c3)CC2)n1	TDP1 cell CPT inconclusive, DT40 TDP1 no CPT 14µM
CCCN(CCC)C(=O)C1CCCN(c2ncnc3onc(-c4ccc(F)cc4)c23)C1 (stereo not drawn)	TDP1 cell CPT 5.17µM, DT40 TDP1 no CPT 16.4µM (no result: HT1080NT lethal, HT1080 IDH1KD tx)
COC(=O)COc1ccc(C(C2C(=O)CC(C)(C)CC2=O)C2C(=O)CC(C)(C)CC2=O)cc1	none
C/C(=N\NC(=O)c1cccc(Br)c1)c1ccccn1	TGFb inhibitor inconclusive, TDP1 cell CPT 0.73µM, HT1080NT lethal inconclusive, HT1080 IDH1KD tx inconclusive, DT40 TDP1 no CPT 0.92µM
CCCN(CC(=O)Nc1ccccc1C)C(=O)c1ccc(OCc2c(C)noc2C)cc1	none
O=C(O)c1cccc(NC(=S)N/N=C/c2ccccc2OCc2ccc(Br)cc2)c1	TDP1 cell CPT inconclusive, HT1080NT lethal inconclusive, HT1080 IDH1KD tx inconclusive, DT40 TDP1 no CPT inconclusive
COc1ccc(CCNC(=O)COC(=O)c2ccc(F)c(S(=O)(=O)N3CCOCC3)c2)cc1	none
CN(C)CCc1c[nH]c2ccc(CS(=O)(=O)N3CCCC3)cc12	none (no result: TGFb inhibitor, HepG2 tox, HT1080NT lethal, HT1080 IDH1KD tx)
CC(=O)Oc1ccc(C#C/C=C2\c3ccccc3C(=O)N2c2ccccc2)cc1	TGFb inhibitor inconclusive, TDP1 cell CPT 23µM, DT40 TDP1 no CPT 21µM
COc1ccc(C(C)(NC(C)=O)c2nc(-c3cccc(C#N)c3)cs2)cc1 (stereo not drawn)	TDP1 cell CPT 15µM, DT40 TDP1 no CPT 16µM
O=C(NC(=S)NCCC1=CCCCC1)c1ccccc1Br	TGFb inhibitor inconclusive, TDP1 cell CPT inconclusive, DT40 TDP1 no CPT 16µM
O=C(NN=Cc1ccc(O)cc1O)c1ccccc1NS(=O)(=O)c1cccs1	TDP1 cell CPT inconclusive, HT1080NT lethal inconclusive, HT1080 IDH1KD tx inconclusive, DT40 TDP1 no CPT 21µM
COc1cc2[nH]c3c(=O)n4c(nc3c2cc1OC)SCCC4	TGFb inhibitor inconclusive, TDP1 cell CPT inconclusive, HT1080NT lethal 7.31µM, HT1080 IDH1KD tx 7.31µM, DT40 TDP1 no CPT inconclusive
CC1(C)C(=O)Nc2ccccc2N1C(=O)COC(=O)c1ccc(Cl)c(S(=O)(=O)NCc2ccccc2)c1	TDP1 cell CPT inconclusive, DT40 TDP1 no CPT inconclusive
O=C1N=C(N2CCN(Cc3ccccc3)CC2)S/C1=C/c1cccs1	DT40 TDP1 no CPT 11.6µM
O=C(C1CCN(S(=O)(=O)c2cccc3nonc23)CC1)N1CCN(c2ccc(F)cc2)CC1	TGFb inhibitor inconclusive, TDP1 cell CPT 21µM, DT40 TDP1 no CPT 12µM (no result: HT1080NT lethal, HT1080 IDH1KD tx)
O=C(Nc1nccs1)c1sc2cc(Cl)ccc2c1Cl	TGFb inhibitor inconclusive, TDP1 cell CPT inconclusive, DT40 TDP1 no CPT inconclusive
CN1CC=C2C(C#N)=C(N)C(C#N)(C#N)[C@H](c3cccc(Cl)c3)C2C1 (stereo partly drawn)	TDP1 cell CPT inconclusive, DT40 TDP1 no CPT 23µM
Cc1ccccc1OCC(=O)Nc1sc2c(c1C(=O)OC(C)C)CCCC2	none (no result: HT1080NT lethal, HT1080 IDH1KD tx)
Cc1cc(C)c(S(=O)(=O)N2CCCC(C(=O)NC3CCCC3)C2)c(C)c1 (stereo not drawn)	TDP1 cell CPT inconclusive, DT40 TDP1 no CPT 21µM

Source: PubChem (National Center for Advancing Translational Sciences (NCATS))
